# Source: ChEMBL document CHEMBL2218924, “A broad activity screen in support of a chemogenomic map for kinase signalling research and drug discovery” (Biochem J, 2013)
# Tests used:
# [1] = biological target: T1, Mitogen-activated protein kinase kinase kinase 7 (Homo sapiens) (UniProt O43318); conditions: at 1 µM
# T1 sequence (whole entry): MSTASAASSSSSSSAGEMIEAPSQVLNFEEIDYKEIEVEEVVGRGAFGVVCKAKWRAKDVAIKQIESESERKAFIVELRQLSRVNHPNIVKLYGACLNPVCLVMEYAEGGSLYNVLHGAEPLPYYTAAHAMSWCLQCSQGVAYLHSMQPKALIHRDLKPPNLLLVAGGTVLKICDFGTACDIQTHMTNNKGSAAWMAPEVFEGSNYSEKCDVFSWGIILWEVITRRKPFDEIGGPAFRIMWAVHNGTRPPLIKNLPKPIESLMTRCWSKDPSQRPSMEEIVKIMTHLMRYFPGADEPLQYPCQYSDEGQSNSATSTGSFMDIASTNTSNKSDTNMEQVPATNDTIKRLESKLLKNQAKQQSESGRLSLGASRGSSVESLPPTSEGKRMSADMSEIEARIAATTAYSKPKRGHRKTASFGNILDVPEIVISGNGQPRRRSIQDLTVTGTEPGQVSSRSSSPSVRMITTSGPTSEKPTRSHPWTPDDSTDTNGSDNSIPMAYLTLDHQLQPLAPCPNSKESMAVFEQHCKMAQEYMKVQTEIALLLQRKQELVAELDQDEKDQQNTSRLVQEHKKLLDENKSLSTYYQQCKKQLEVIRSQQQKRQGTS
# [2] = biological target: T1, Mitogen-activated protein kinase kinase kinase 7 (Homo sapiens); conditions: at 10 µM
# [3] = biological target: T2, Serine/threonine-protein kinase TAO1 (Homo sapiens) (UniProt Q7L7X3); conditions: at 1 µM
# T2 sequence (whole entry): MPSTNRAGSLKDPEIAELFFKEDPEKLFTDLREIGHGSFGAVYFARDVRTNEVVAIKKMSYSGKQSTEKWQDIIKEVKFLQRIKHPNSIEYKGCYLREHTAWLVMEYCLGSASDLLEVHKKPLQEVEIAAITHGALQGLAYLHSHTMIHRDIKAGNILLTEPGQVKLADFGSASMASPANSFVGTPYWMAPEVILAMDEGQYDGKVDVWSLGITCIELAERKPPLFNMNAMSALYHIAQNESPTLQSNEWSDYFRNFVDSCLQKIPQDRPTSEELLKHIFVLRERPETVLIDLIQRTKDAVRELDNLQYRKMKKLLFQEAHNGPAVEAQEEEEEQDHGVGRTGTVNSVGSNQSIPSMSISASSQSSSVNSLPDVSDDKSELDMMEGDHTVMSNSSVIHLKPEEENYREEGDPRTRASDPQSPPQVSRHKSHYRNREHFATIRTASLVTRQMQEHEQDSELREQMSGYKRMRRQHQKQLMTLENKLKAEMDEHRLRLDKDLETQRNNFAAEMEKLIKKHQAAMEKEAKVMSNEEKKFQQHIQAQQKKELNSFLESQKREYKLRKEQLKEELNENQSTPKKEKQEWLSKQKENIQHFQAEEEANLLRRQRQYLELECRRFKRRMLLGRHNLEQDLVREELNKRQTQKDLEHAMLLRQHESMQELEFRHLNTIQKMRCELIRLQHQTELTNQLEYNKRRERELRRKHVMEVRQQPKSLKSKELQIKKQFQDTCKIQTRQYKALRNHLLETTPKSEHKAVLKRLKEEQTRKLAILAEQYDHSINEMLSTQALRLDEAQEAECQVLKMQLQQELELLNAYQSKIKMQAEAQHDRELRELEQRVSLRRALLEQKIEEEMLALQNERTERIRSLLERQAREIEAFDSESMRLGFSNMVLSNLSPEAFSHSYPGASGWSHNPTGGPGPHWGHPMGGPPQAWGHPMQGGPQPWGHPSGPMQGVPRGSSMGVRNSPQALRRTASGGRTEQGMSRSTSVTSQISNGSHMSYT
# [4] = biological target: T2, Serine/threonine-protein kinase TAO1 (Homo sapiens); conditions: at 10 µM
# [5] = biological target: T3, Serine/threonine-protein kinase TAO2 (Homo sapiens) (UniProt Q9UL54); conditions: at 10 µM
# T3 sequence (whole entry): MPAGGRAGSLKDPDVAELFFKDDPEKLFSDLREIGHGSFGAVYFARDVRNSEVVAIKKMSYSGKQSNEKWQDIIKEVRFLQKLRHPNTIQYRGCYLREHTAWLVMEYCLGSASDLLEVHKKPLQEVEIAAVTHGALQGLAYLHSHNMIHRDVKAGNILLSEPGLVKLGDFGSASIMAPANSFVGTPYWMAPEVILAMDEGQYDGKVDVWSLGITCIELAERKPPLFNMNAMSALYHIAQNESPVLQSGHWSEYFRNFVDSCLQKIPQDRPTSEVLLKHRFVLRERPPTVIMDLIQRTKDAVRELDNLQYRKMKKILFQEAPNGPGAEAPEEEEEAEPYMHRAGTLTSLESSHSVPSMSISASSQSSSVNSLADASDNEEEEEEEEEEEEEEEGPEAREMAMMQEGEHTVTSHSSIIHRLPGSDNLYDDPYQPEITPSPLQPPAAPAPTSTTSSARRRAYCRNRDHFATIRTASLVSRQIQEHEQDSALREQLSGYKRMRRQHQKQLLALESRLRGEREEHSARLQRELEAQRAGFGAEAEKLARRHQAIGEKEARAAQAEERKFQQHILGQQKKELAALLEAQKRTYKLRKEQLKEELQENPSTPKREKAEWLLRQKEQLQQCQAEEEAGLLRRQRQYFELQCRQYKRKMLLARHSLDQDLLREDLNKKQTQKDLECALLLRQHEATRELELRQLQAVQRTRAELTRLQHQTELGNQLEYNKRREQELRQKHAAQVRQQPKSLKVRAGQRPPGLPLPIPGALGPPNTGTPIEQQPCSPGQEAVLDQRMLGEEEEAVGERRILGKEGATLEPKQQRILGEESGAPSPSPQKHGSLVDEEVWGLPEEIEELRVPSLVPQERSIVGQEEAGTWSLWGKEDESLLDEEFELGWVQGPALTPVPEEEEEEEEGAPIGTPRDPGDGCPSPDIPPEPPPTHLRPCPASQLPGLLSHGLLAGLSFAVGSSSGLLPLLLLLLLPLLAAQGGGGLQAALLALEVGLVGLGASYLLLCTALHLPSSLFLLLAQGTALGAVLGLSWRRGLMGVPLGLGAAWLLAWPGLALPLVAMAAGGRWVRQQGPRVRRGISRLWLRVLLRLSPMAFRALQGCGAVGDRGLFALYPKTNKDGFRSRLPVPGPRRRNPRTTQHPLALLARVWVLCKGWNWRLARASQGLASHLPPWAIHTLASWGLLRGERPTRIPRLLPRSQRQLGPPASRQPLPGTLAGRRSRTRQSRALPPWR
# [6] = biological target: T4, Serine/threonine-protein kinase TAO3 (Homo sapiens) (UniProt Q9H2K8); conditions: at 1 µM
# T4 sequence (whole entry): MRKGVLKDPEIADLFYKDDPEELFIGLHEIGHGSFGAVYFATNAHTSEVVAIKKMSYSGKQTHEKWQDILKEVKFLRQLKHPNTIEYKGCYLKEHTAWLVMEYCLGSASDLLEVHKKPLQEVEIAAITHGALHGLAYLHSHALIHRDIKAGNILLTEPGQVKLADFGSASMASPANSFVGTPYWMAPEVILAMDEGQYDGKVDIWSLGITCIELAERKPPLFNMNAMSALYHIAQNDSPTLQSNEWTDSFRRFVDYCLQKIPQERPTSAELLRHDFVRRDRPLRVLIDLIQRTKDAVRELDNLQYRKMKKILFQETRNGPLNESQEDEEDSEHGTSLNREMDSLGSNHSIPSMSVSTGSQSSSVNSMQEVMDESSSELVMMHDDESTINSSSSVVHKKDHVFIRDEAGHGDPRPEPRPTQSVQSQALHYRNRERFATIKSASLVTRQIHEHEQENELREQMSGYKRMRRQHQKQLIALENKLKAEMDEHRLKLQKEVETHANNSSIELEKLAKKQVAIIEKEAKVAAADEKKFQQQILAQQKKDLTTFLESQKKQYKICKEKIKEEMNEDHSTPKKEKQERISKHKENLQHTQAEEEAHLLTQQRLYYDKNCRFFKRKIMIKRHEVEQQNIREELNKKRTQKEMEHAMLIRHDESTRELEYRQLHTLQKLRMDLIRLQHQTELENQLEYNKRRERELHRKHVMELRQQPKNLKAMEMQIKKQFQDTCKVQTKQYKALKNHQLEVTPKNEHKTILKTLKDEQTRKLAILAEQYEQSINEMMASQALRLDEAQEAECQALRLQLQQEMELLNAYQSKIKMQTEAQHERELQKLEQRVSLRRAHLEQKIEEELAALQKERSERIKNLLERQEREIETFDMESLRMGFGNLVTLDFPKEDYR
# [7] = biological target: T4, Serine/threonine-protein kinase TAO3 (Homo sapiens); conditions: at 10 µM
# [8] = biological target: T5, Serine/threonine-protein kinase TBK1 (Homo sapiens) (UniProt Q9UHD2); conditions: at 1 µM
# T5 sequence (whole entry): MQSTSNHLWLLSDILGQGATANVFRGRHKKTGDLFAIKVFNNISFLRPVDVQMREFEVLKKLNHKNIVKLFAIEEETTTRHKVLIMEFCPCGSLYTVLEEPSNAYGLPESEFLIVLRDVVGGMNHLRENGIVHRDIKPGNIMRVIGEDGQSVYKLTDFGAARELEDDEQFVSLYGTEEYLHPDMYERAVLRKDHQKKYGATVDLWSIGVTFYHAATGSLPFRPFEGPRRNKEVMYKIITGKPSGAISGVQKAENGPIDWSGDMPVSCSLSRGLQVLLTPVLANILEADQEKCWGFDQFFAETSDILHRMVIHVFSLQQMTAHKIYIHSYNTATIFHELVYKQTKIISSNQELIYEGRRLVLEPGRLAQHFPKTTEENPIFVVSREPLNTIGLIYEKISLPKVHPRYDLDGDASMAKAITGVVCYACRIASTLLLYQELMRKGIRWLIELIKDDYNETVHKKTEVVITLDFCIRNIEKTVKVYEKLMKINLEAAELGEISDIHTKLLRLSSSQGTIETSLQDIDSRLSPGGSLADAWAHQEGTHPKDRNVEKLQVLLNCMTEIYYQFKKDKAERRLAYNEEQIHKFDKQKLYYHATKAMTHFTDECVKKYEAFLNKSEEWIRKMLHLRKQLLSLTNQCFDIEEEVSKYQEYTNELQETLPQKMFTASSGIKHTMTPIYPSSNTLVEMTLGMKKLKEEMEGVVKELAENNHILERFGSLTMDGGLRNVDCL
# [9] = biological target: T5, Serine/threonine-protein kinase TBK1 (Homo sapiens); conditions: at 10 µM
# [10] = biological target: T6, TGF-beta receptor type-1 (Homo sapiens) (UniProt P36897); conditions: at 1 µM
# T6 sequence (whole entry): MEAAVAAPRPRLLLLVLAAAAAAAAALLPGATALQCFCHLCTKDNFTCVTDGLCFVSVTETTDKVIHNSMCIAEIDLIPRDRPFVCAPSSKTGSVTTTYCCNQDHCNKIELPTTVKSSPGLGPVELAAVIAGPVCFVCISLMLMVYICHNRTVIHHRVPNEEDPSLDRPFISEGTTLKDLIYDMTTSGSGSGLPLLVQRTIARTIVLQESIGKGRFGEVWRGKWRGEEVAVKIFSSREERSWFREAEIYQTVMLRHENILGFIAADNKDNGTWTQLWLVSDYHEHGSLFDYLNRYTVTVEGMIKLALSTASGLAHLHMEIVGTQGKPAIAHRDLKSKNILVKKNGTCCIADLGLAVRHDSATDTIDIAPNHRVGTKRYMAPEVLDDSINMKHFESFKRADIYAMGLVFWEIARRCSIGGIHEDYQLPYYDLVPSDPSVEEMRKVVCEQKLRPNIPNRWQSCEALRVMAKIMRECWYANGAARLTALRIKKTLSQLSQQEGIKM
# [11] = biological target: T6, TGF-beta receptor type-1 (Homo sapiens); conditions: at 10 µM
# [12] = biological target: Insulin-like growth factor 1 receptor (Homo sapiens) (UniProt P08069); conditions: at 1 µM
# [13] = biological target: Insulin-like growth factor 1 receptor (Homo sapiens) (UniProt P08069); conditions: at 10 µM
# Insulin-like growth factor 1 receptor (Homo sapiens), sequence (P08069 31-736 limits assumed): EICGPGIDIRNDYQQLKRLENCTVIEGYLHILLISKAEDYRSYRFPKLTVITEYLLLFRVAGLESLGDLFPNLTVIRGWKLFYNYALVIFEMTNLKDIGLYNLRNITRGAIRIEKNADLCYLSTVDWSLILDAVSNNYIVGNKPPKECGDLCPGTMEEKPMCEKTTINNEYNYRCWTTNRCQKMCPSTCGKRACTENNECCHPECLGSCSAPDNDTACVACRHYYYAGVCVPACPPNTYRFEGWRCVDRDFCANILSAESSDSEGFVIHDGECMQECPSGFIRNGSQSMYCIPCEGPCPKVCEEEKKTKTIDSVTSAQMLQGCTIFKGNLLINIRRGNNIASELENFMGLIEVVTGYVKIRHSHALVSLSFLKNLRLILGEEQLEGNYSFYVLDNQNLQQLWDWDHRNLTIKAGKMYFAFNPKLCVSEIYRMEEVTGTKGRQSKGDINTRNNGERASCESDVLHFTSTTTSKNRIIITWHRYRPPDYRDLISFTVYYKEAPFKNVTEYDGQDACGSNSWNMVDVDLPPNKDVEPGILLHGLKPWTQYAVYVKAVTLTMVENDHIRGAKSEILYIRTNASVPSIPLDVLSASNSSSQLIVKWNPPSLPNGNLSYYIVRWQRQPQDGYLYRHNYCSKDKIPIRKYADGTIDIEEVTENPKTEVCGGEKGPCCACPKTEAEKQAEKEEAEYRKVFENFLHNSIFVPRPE
# Insulin-like growth factor 1 receptor (Homo sapiens), sequence (P08069 741-1367 limits assumed): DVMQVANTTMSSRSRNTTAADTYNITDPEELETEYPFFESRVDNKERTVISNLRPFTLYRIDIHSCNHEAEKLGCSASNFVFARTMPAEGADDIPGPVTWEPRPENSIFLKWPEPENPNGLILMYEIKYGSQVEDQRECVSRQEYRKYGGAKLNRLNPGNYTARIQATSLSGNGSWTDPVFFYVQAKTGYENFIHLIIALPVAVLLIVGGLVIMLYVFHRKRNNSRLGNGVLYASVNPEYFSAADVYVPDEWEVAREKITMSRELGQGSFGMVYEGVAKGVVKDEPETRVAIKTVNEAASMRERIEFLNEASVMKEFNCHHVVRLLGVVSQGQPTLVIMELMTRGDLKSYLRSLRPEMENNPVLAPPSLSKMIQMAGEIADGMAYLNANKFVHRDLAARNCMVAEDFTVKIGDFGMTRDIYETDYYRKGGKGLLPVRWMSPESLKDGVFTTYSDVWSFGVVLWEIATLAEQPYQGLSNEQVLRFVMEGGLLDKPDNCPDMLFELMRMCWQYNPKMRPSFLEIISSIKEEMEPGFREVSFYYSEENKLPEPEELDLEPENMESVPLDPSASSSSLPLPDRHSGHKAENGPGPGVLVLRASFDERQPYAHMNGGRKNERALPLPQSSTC
compound,measurement,setting,value
Cc1cccc(-c2[nH]c(C(C)(C)C)nc2-c2ccc3c(c2)OCO3)n1,residual activity,[1],89%
same,residual activity,[2],90%
same,residual activity,[3],103%
same,residual activity,[4],98%
same,residual activity,[5],90%
same,residual activity,[6],101%
same,residual activity,[7],102%
same,residual activity,[8],73%
same,residual activity,[9],72%
same,residual activity,[10],10%
same,residual activity,[11],0%
same,residual activity,[12],106%
same,residual activity,[13],96%
